According to PubChem BioAssay:

target: Fibroblast growth factor 10 (Homo sapiens) (UniProt O15520); experiment: compounds binding fibroblast growth factor 10 – biochemical, small-molecule microarray, 635 nm fluorescence, primary screen (AID 1102); details: FGF10 binding, fluorescence 635 nm, higher = more signal
Sequence (O15520 whole entry, looked up): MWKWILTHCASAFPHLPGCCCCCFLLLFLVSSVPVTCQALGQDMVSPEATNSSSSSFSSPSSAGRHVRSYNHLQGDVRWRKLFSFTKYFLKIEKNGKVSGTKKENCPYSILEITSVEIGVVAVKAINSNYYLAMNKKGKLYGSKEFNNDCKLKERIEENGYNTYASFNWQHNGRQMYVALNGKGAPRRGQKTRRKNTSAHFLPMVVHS

Q: For CCCCOC(OCCCC)C(O)CSc1ccc2ccccc2c1 (stereo unspecified), which composite z-score is on record?
A: The composite z-score was 0.379.

Q: With CCOC(=O)CCN1C(=O)[C@H]2[C@H]3[C@H](O)[C@H](O)CC(=O)[C@@H]3CC[C@H]2C1=O as the compound, how does the composite z-score read?
A: The composite z-score was 1.1.

Q: CON=C(C)CCN1CCCc2nc(C)c(C)cc21 was tested. Which composite z-score did it give?
A: Its composite z-score is 0.423.

Q: Which composite z-score does the source give for COC(=O)CC=C1c2ccccc2[C@H](OC)[C@H]1C here?
A: The composite z-score was 0.0785.

Q: C=CC[C@@H]1C=C[C@H](ON=C[C@@H](NS(=O)(=O)c2ccc(C)cc2)[C@H](C)C=CCC(=O)OC)[C@@H](CO)O1 was tested. Which composite z-score did it give?
A: Its composite z-score is 0.0083.

Q: Which composite z-score does the source give for O=C1C=C[C@@H](O)[C@@H]2[C@@H]3C(=O)N(c4cccc(Oc5ccccc5)c4)C(=O)[C@@H]3CC[C@@H]12 here?
A: The composite z-score was 0.322.

Q: For C=CC[C@@H]1C=C[C@H](Oc2ccc(C)cc2)[C@@H](COC(=O)NCc2cccc3ccccc23)O1, which composite z-score is on record?
A: The composite z-score was 0.575.

Q: Which composite z-score does the source give for O=C1[C@H]2[C@H]3[C@H](O)[C@H](O)CC(=NOCc4ccccc4)[C@@H]3CC[C@H]2C(=O)N1c1cccc(Oc2ccccc2)c1 here?
A: The composite z-score was 0.485.

Q: With CCCC[C@H]1CN2[C@@H](CC[C@@H](C)[C@@H]2c2ccc(Br)cc2)C(=O)O1 as the compound, how does the composite z-score read?
A: The composite z-score was 0.28.

Q: How did the composite z-score turn out when CCOC(=O)[C@H](Cc1ccccc1)NC(=O)CCC1CC(OC(=O)NCc2cccc3ccccc23)CC2(CCCC(COC(=O)NCc3ccc4c(c3)OCO4)O2)O1 (stereo partly specified) was run?
A: Its composite z-score is 0.587.

Q: How did the composite z-score turn out when CC(C)(C)N1C(=O)[C@H]2[C@H]3[C@H](O)[C@H](O)CC(=NNC(=O)OCc4ccccc4)[C@@H]3CC[C@H]2C1=O was run?
A: Its composite z-score is 0.487.

Q: COc1ccc(OC[C@@H]2CC3[C@@H](c4ccc(Br)cc4)[C@H](C)CC[C@H]3C(=O)O2)cc1 (stereo partly specified) was tested. Which composite z-score did it give?
A: The composite z-score was 0.638.

Q: CC(C)=CCCC(C)=CCON=C1C[C@@H](O)[C@@H](O)[C@@H]2[C@@H]3C(=O)N(c4cccc(Oc5ccccc5)c4)C(=O)[C@@H]3CC[C@H]12 was tested. Which composite z-score did it give?
A: The composite z-score was 0.411.

Q: Which composite z-score does the source give for CCN1C(=O)[C@H]2[C@H]3[C@H](O)[C@H](O)CC(=NO[C@H](C)c4cn([C@H](CO)Cc5ccccc5)nn4)[C@@H]3CC[C@H]2C1=O here?
A: The composite z-score was 0.869.

Q: How did the composite z-score turn out when C#CCCCON=C1C[C@@H](O)[C@@H](O)[C@@H]2[C@@H]3C(=O)N(C[C@@H]4CCCO4)C(=O)[C@@H]3CC[C@@H]12 was run?
A: Its composite z-score is 0.732.

Q: Which composite z-score does the source give for COC(=O)CC=C[C@@H](C)[C@@H](C=NOC[C@@H](O)COCc1ccco1)NS(=O)(=O)c1ccc(C)cc1 here?
A: The composite z-score was -0.168.

Q: For CC(=O)OC[C@H]1O[C@H](CC=NO[C@@H](C)c2cn([C@H](CO)Cc3ccccc3)nn2)C=C[C@@H]1OC(C)=O, which composite z-score is on record?
A: The composite z-score was 1.07.

Q: CCc1cc2c(nc1CC)CCN(CCC(C)=NO[C@@H]1O[C@H](COC(C)=O)[C@@H](OC(C)=O)[C@H](OC(C)=O)[C@H]1OC(C)=O)C2 was tested. Which composite z-score did it give?
A: The composite z-score was 1.14.

Q: CC(C)(C)N1C(=O)[C@H]2[C@@H]3C(=CC[C@H]2C1=O)C(=O)[C@H]1O[C@H]1[C@H]3O was tested. Which composite z-score did it give?
A: Its composite z-score is 0.0491.

Q: How did the composite z-score turn out when CC(C)=NOC(C)CN1CCCCc2nc(C)c(C)cc21 (stereo unspecified) was run?
A: The composite z-score was 0.151.

Q: Which composite z-score does the source give for Cc1ccc2[nH]c3nc(CCCn4ccnc4-c4ccccc4)nnc3c2c1 here?
A: Its composite z-score is 0.632.

Q: COc1ccc(COC(=O)NN=C2C[C@@H](O)[C@@H](O)[C@@H]3[C@@H]4C(=O)N([C@@H](C)c5ccccc5)C(=O)[C@@H]4CC[C@H]23)cc1 was tested. Which composite z-score did it give?
A: Its composite z-score is -0.227.

Q: COC(=O)CC=C[C@@H](C)[C@@H](C=NOC(C)CN1CCCCc2nc(C)c(C)cc21)NS(=O)(=O)c1ccc(C)cc1 (stereo partly specified) was tested. Which composite z-score did it give?
A: The composite z-score was -0.129.

Q: CO[C@@H]1COC(=O)[C@H](CCSC)NC(=O)CC=C[C@@H](C)COC(=O)[C@@H]2CCCN2C(=O)CC=C[C@H]1C was tested. Which composite z-score did it give?
A: Its composite z-score is 0.779.

Q: Which composite z-score does the source give for COC(=O)[C@H](C)NC(=O)CC=C[C@@H](C)[C@@H]1C=C[C@H](O)[C@@H](CO)O1 here?
A: Its composite z-score is 0.6.

Q: For CO[C@@H](C(C)C)[C@@H](C)C1OC(=O)CC1O (stereo partly specified), which composite z-score is on record?
A: The composite z-score was -0.114.

Q: For COc1ccc(OC[C@@H](CO)OC)cc1, which composite z-score is on record?
A: The composite z-score was 0.428.

Q: For COC(=O)[C@H](C)NC(=O)CCC1CC(OC(=O)NCc2ccc3c(c2)OCO3)CC2(CCCC(COC(=O)NCCC(C)C)O2)O1 (stereo partly specified), which composite z-score is on record?
A: Its composite z-score is 0.412.

Q: Which composite z-score does the source give for COc1cccc([C@H]2Oc3ccc(OC)cc3C(=NO[C@@H](C)c3cc(-c4c(C)cc(C)cc4C)no3)[C@@H]2O)c1 here?
A: Its composite z-score is -1.66.

Q: Which composite z-score does the source give for CCOC(=O)CCN1C(=O)[C@H]2[C@H]3[C@H](O)[C@H](O)CC(=NNC(=O)OCC)[C@H]3CC[C@H]2C1=O here?
A: Its composite z-score is 0.0385.

Q: O=C1[C@H]2[C@H]3[C@H](O)[C@H](O)CC(=NOC[C@@H](O)COCc4ccco4)[C@@H]3CC[C@H]2C(=O)N1Cc1ccc2c(c1)OCO2 was tested. Which composite z-score did it give?
A: Its composite z-score is -0.454.

Q: Which composite z-score does the source give for CC(=O)OC[C@H]1O[C@H](CC=NO[C@@H](C)c2cc(-c3c(C)cc(C)cc3C)no2)C=C[C@@H]1OC(C)=O here?
A: Its composite z-score is -0.151.

Q: For CCO[C@H](c1cc(OC)cc([N+](=O)[O-])c1OC)[C@H](C)[C@@H](OC)[C@H](C)C=CCC(=O)OC, which composite z-score is on record?
A: Its composite z-score is 0.278.

Q: Which composite z-score does the source give for COC(=O)[C@H](C)NC(=O)CCC1CC(OC(=O)NCc2ccc3c(c2)OCO3)CC2(CCCC(COC(=O)NCCc3ccc(Cl)cc3)O2)O1 (stereo partly specified) here?
A: Its composite z-score is 0.382.

Q: How did the composite z-score turn out when COc1ccc(COC(=O)NN=C2C[C@@H](O)[C@@H](O)[C@@H]3[C@@H]4C(=O)N(c5cccc(Oc6ccccc6)c5)C(=O)[C@@H]4CC[C@H]23)cc1 was run?
A: The composite z-score was -0.0908.

Q: Which composite z-score does the source give for COc1cccc([C@H]2Oc3ccc(OC)cc3C(=NOCC[C@@H]3C=C[C@H](OC(C)=O)[C@@H](COC(C)=O)O3)[C@@H]2O)c1 here?
A: Its composite z-score is 0.696.
